In PubChem BioAssay AID1159580 (chemical genetic matrix, 2015):
Hit rate of the full screen: of about 5,500 compounds, about 2,000 (36%) were called active. About 18% were inconclusive and are not listed. No stated cut-off is given here; in the data, active means normalized growth mostly below about 0.91 (no sharp cut-off); inconclusive means no clear call, values can overlap the other calls; inactive means mostly above about 0.92. The list shows a part of the results.

Assay: chemical genetic growth profiling, strain panel (AID 1159580);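 further: tested at 20 µM; growth read once vehicle control cultures reached saturation at 30 °C; 1 = growth at the plate median or of vehicle wells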
Details: S. cerevisiae deletion strains, growth OD

Measured: normalized growth

Cn1c([N+](=O)[O-])cnc1COC(N)=O
inactive: locus YAL013W, strain DEP1, stronger effect = lower value 1.01 | locus YAL021C, strain ccr4, stronger effect = lower value 1.01 | locus YAL026C, strain drs2, stronger effect = lower value 1.02 | locus YAL030W, strain snc1, stronger effect = lower value 1 | locus YBL061C, strain skt5, stronger effect = lower value 1.01 | locus YBR009C, strain hhf1, stronger effect = lower value 0.978 | locus YBR021W, strain FUR4, stronger effect = lower value 1.02 | locus YBR023C, strain chs3, stronger effect = lower value 1.01 | locus YBR171W, strain sec66, stronger effect = lower value 1.01 | locus YBR229C, strain ROT2, stronger effect = lower value 1.01 | locus YBR231C, strain swc5, stronger effect = lower value 0.992 | locus YBR279W, strain paf1, stronger effect = lower value 1 | locus YCL011C, strain gbp2, stronger effect = lower value 1.01 | locus YCL016C, strain dcc1, stronger effect = lower value 1.01 | locus YCL029C, strain bik1, stronger effect = lower value 0.993 | locus YCL069W, strain vba3, stronger effect = lower value 0.987 | locus YCR088W, strain abp1, stronger effect = lower value 1.01 | locus YDL005C, strain med2, stronger effect = lower value 1.01 | locus YDL035C, strain GPR1, stronger effect = lower value 1.02 | locus YDL040C, strain nat1, stronger effect = lower value 0.997 | locus YDL074C, strain BRE1, stronger effect = lower value 1.02 | locus YDL101C, strain DUN1, stronger effect = lower value 1.02 | locus YDL134C, strain PPH21, stronger effect = lower value 1 | locus YDL185W, strain tfp1, stronger effect = lower value 0.978 | locus YDL192W, strain arf1, stronger effect = lower value 0.984 | locus YDR001C, strain nth1, stronger effect = lower value 1 | locus YDR069C, strain doa4, stronger effect = lower value 0.984 | locus YDR101C, strain arx1, stronger effect = lower value 0.986 | locus YDR137W, strain rgp1, stronger effect = lower value 1.04 | locus YDR150W, strain NUM1, stronger effect = lower value 1 | locus YDR159W, strain sac3, stronger effect = lower value 0.983 | locus YDR162C, strain NBP2, stronger effect = lower value 1.01 | locus YDR195W, strain ref2 1.01 | locus YDR297W, strain sur2, stronger effect = lower value 1.02 | locus YDR318W, strain mcm21, stronger effect = lower value 0.985 | locus YDR334W, strain swr1, stronger effect = lower value 1 | locus YDR335W, strain msn5, stronger effect = lower value 1.01 | locus YDR388W, stronger effect = lower value 0.992 | locus YDR392W, strain spt3, stronger effect = lower value 1.04 | locus YDR502C, strain sam2, stronger effect = lower value 0.989 | locus YEL003W, strain gim4, stronger effect = lower value 0.999 | locus YEL037C, strain rad23, stronger effect = lower value 0.998 | locus YEL061C, strain CIN8 (second series), stronger effect = lower value 1 | locus YEL061C, strain CIN8, stronger effect = lower value 1.01 | locus YER015W, strain faa2, stronger effect = lower value 1.01 | locus YER016W, strain bim1, stronger effect = lower value 1.02 | locus YER110C, stronger effect = lower value 0.988 | locus YER111C, strain swi4, stronger effect = lower value 0.998 | locus YER155C, strain BEM2 (second series), stronger effect = lower value 1.02 | locus YER155C, strain BEM2, stronger effect = lower value 1 | locus YER167W, strain BCK2, stronger effect = lower value 1.01 | locus YFR010W, strain ubp6, stronger effect = lower value 0.983 | locus YGL078C, strain dbp3, stronger effect = lower value 0.987 | locus YGL086W, strain mad1, stronger effect = lower value 0.998 | locus YGL167C, strain pmr1, stronger effect = lower value 1 | locus YGL173C, strain kem1, stronger effect = lower value 1 | locus YGL227W, strain vid30, stronger effect = lower value 1.01 | locus YGL240W, strain doc1, stronger effect = lower value 1 | locus YGL248W, strain PDE1, stronger effect = lower value 1.01 | locus YGL253W, strain hxk2, stronger effect = lower value 1.01 | locus YGR078C, strain PAC10, stronger effect = lower value 1.01 | locus YGR135W, strain pre9, stronger effect = lower value 0.983 | locus YGR252W, strain gcn5, stronger effect = lower value 0.981 | locus YHR013C, strain ard1, stronger effect = lower value 1.04 | locus YHR027C, strain rpn1, stronger effect = lower value 1.02 | locus YHR030C, strain SLT2, stronger effect = lower value 1.01 | locus YHR079C, strain IRE1 (second series), stronger effect = lower value 0.991 | locus YHR079C, strain IRE1, stronger effect = lower value 1 | locus YHR094C, strain hxt1, stronger effect = lower value 0.986 | locus YHR129C, strain ARP1, stronger effect = lower value 1 | locus YHR142W, strain chs7, stronger effect = lower value 1.01 | locus YHR200W, strain rpn10, stronger effect = lower value 0.986 | locus YIL066C, strain RNR3, stronger effect = lower value 1.02 | locus YIL073C, strain SPO22, stronger effect = lower value 1.03 | locus YIL125W, strain kgd1, stronger effect = lower value 0.987 | locus YIR030C, strain dcg1, stronger effect = lower value 0.994 | locus YJL092W, strain hpr5, stronger effect = lower value 1.01 | locus YJL095W, strain BCK1 (second series), stronger effect = lower value 1.01 | locus YJL095W, strain BCK1, stronger effect = lower value 1.02 | locus YJL115W, strain asf1, stronger effect = lower value 0.999 | locus YJL129C, strain trk1, stronger effect = lower value 1.02 | locus YJL134W, strain LCB3, stronger effect = lower value 1 | locus YJL154C, strain vps35, stronger effect = lower value 1.01 | locus YJL164C, strain tpk1, stronger effect = lower value 0.993 | locus YJL166W, strain qcr8, stronger effect = lower value 0.988 | locus YJL168C, strain set2, stronger effect = lower value 0.986 | locus YJL187C, strain SWE1 (second series), stronger effect = lower value 1.02 | locus YJR043C, strain POL32, stronger effect = lower value 1.02 | locus YJR066W, strain TOR1, stronger effect = lower value 0.954
